Measured potencies and affinities stand elsewhere. Inconclusive results are not listed. Activity calls are given as the source filed them. The rule behind the calls is not given here.
Assay: general cell-killing toxicity readout – plate reader, dry powder samples, cytotoxicity control for PAX8 inhibitor project, dose response (AID 743021)
Settings: cell line, non-specific cytotoxicity counter-screen; series mostly up to 35 µM; activity change, negative = cytotoxicity: at the top concentration

Structure (SMILES)	activity change, negative = cytotoxicity
Cc1ccc(S(=O)(=O)N(C)C[C@H]2Oc3cc(C#Cc4ccncc4)ccc3S(=O)(=O)N([C@H](C)CO)C[C@H]2C)cc1	-32% (inactive)
O=C(Cc1ccccc1)N1CC[C@H]2[C@H](CO)Nc3ccc(C4=CCCCC4)cc3[C@H]21	-13.5% (inactive)
Cc1noc(C)c1S(=O)(=O)Nc1ccc2c(c1)C(=O)N([C@H](C)CO)C[C@@H](C)[C@H](CN(C)C(=O)Nc1ccc(C(F)(F)F)cc1)OCCCC[C@@H](C)O2	-20.9% (inactive)
C[C@@H]1CN([C@H](C)CO)C(=O)c2cc(NC(=O)Cc3ccccc3)ccc2O[C@@H](C)CCCCO[C@@H]1CN(C)Cc1ccc(C(F)(F)F)cc1	-9.92% (inactive)
C[C@H](CO)N1C[C@H](C)[C@@H](CN(C)S(=O)(=O)c2cccc(F)c2)OCc2ccccc2-c2c(n(C)c3ccccc23)C1=O	0.249% (inactive)
C[C@@H]1CN([C@@H](C)CO)C(=O)Cc2cc(NC(=O)Cc3cn(C)c4ccccc34)ccc2O[C@H]1CN(C)Cc1ccc(Oc2ccccc2)cc1	-17.6% (inactive)
C[C@H]1CCCCO[C@H](CN(C)C(=O)C2CCCCC2)[C@@H](C)CN([C@@H](C)CO)C(=O)c2cc(NS(=O)(=O)c3ccc(Cl)cc3)ccc2O1	-12.8% (inactive)
C[C@@H]1CN([C@H](C)CO)C(=O)c2cc(NC(=O)Nc3ccc(F)cc3)ccc2O[C@@H](C)CCCCO[C@@H]1CN(C)Cc1ccc(Cl)c(Cl)c1	-16.7% (inactive)
C[C@@H]1CN([C@H](C)CO)C(=O)c2cc(NC(=O)Nc3cccc4ccccc34)ccc2O[C@@H]1CN(C)C(=O)Nc1cccc2ccccc12	4.77% (inactive)
C[C@@H]1CCCCO[C@H](CN(C)Cc2ccc(C(F)(F)F)cc2)[C@H](C)CN([C@H](C)CO)C(=O)c2cc(NC(=O)c3ccccc3)ccc2O1	-8.56% (inactive)
Cc1ccccc1-c1ccc2c(c1)O[C@H](CN(C)C(=O)Nc1ccc(C(F)(F)F)cc1)[C@@H](C)CN([C@H](C)CO)S2(=O)=O	-18.1% (inactive)
COc1ccccc1C#Cc1ccc2c(c1)O[C@@H](CN(C)Cc1cncnc1)[C@H](C)CN([C@H](C)CO)S2(=O)=O	-29.8% (inactive)
C[C@@H]1CN([C@H](C)CO)S(=O)(=O)c2ccc(C#CC3CCCC3)cc2O[C@H]1CN(C)Cc1cccnc1	-14% (inactive)

Assay: IGROV1 cell killing – plate reader, dry powder samples, PAX8 inhibitor project, dose response (AID 743043);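 note: more negative means fewer viable cells or more cytotoxicity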
Settings: IGROV1 ovarian cancer cell cytotoxicity; series mostly up to 35 µM; activity change, negative = cytotoxicity: at the top concentration

Structure (SMILES)	activity change, negative = cytotoxicity
COc1ccc2c3c([nH]c2c1)[C@H](CO)N(C(=O)Nc1cccc(F)c1)CC31CCN(S(=O)(=O)c2cccc(C)c2)CC1	-10.2% (inactive)
COc1ccc(-c2ccc3c(c2)[C@@H]2[C@@H](CCN2S(=O)(=O)c2ccc(OC)cc2)[C@@H](CO)N3C)cc1	-19.5% (inactive)
C[C@@H]1CN([C@H](C)CO)C(=O)c2cc(NC(=O)Nc3ccccc3)ccc2O[C@@H](C)CCCCO[C@@H]1CN(C)CC1CCCCC1	-7.72% (inactive)
C[C@@H]1CN([C@H](C)CO)C(=O)CCCn2cc(nn2)CO[C@H]1CN(C)C(=O)Nc1ccc(-c2cccs2)cc1	5.43% (inactive)
C[C@H](CO)N1C[C@H](C)[C@H](CN(C)S(=O)(=O)c2ccc(Cl)cc2)OCCCC[C@H](C)Oc2ccc(NS(=O)(=O)c3ccc(Cl)cc3)cc2C1=O	-21.2% (inactive)
C[C@H]1CCCCO[C@H](CN(C)Cc2ccc(C(F)(F)F)cc2)[C@@H](C)CN([C@@H](C)CO)C(=O)c2cc(NS(=O)(=O)c3ccc(F)cc3)ccc2O1	-1.07% (inactive)
Cc1cccc(S(=O)(=O)N2CC[C@@H]3[C@H](CO)N(C)c4ccc(-c5ccc(C#N)cc5)cc4[C@@H]32)c1	3.72% (inactive)
C[C@@H]1CCCCO[C@@H](CN(C)C(=O)c2ccccc2)[C@H](C)CN([C@H](C)CO)C(=O)c2cc(NC(=O)Nc3ccc(C(F)(F)F)cc3)ccc2O1	-17.7% (inactive)
C[C@H]1CN([C@@H](C)CO)S(=O)(=O)c2ccc(C#Cc3ccc(F)cc3)cc2O[C@@H]1CN(C)C(=O)NC1CCCCC1	17.3% (inactive)
C[C@@H]1CCCCO[C@H](CN(C)Cc2ccccc2)[C@@H](C)CN([C@@H](C)CO)C(=O)c2cc(NC(=O)Nc3ccc(C(F)(F)F)cc3)ccc2O1	-17.5% (inactive)
O=C(Nc1ccc(C(F)(F)F)cc1)Nc1ccc2c(c1)[C@@H]1C[C@H](CC(=O)N3CCc4ccccc4C3)O[C@H](CO)[C@@H]1O2	-2.46% [at 30 µM] (inactive)
CC(C)NC(=O)N(C)C[C@H]1OCCCC[C@@H](C)Oc2ccc(NC(=O)Nc3ccc(C(F)(F)F)cc3)cc2C(=O)N([C@@H](C)CO)C[C@H]1C	-5.52% (inactive)
COc1cccc(C#Cc2ccc3c(c2)O[C@@H](CN(C)C(=O)c2ccccn2)[C@H](C)CN([C@@H](C)CO)S3(=O)=O)c1	-8.23% (inactive)
C[C@@H]1CCCCO[C@@H](CN(C)C(=O)Nc2ccc(C(F)(F)F)cc2)[C@H](C)CN([C@H](C)CO)C(=O)c2cc(NS(=O)(=O)c3ccc(Cl)cc3)ccc2O1	-5.88% (inactive)
C[C@@H]1CCCCO[C@@H](CN(C)S(=O)(=O)c2ccc(F)cc2)[C@H](C)CN([C@H](C)CO)C(=O)c2cc(NS(=O)(=O)c3ccc(Cl)cc3)ccc2O1	-26.2% (inactive)
CC(C)CC1NC(=S)N(Cc2ccccc2)C1=O (configuration not stated)	17.3% [at 50 µM] (inactive)
CC(C)CC#Cc1ccc2c(c1)O[C@H](CN(C)S(=O)(=O)c1ccc(F)cc1)[C@@H](C)CN([C@@H](C)CO)S2(=O)=O	17.1% (inactive)
C[C@@H]1CCCCO[C@H](CN(C)CC2CCCCC2)[C@H](C)CN([C@@H](C)CO)C(=O)c2cc(NC(=O)Nc3ccccc3)ccc2O1	17.2% (inactive)
C[C@H]1CCCCO[C@H](CN(C)Cc2ccc(C(F)(F)F)cc2)[C@@H](C)CN([C@@H](C)CO)C(=O)c2cc(NS(=O)(=O)c3cccs3)ccc2O1	-7.3% (inactive)
C[C@@H]1CCCCO[C@H](CN(C)C(=O)Nc2ccc(C(F)(F)F)cc2)[C@@H](C)CN([C@@H](C)CO)C(=O)c2cc(NC(=O)Nc3ccc(C(F)(F)F)cc3)ccc2O1	-25.1% (inactive)

Structure (SMILES)	activity change, negative = cytotoxicity
COc1cccc(S(=O)(=O)N2CCCCN3[C@@H](CO)[C@@H](c4ccc(C#CCC(C)C)cc4)[C@@H]3C2)c1	-19.5% (inactive)
C[C@H]1CCCCO[C@@H](CN(C)Cc2ccc3c(c2)OCO3)[C@@H](C)CN([C@@H](C)CO)C(=O)c2cc(NC(=O)Nc3ccc(F)cc3)ccc2O1	-18% (inactive)
Cc1ccc(S(=O)(=O)Nc2ccc3c(c2)C(=O)N([C@H](C)CO)C[C@@H](C)[C@H](CN(C)Cc2ccc(Cl)c(Cl)c2)OCCCC[C@H](C)O3)cc1	7.03% [at 16 µM] (inactive)
C[C@@H]1CN([C@H](C)CO)S(=O)(=O)c2ccc(-c3ccc(C#N)cc3)cc2O[C@@H]1CN(C)Cc1cccc(F)c1	-3.08% (inactive)
C[C@H]1CN([C@@H](C)CO)C(=O)Cc2cc(NC(=O)NC3CCCCC3)ccc2O[C@H]1CN(C)Cc1ccc(-c2ccccc2)cc1	7.76% (inactive)
O=C(Nc1ccc(F)cc1)N1CC(=O)N2[C@@H](CO)[C@@H](c3ccc(C#Cc4ccc(F)cc4)cc3)[C@@H]2C1	-2.92% (inactive)
Cc1ccc(S(=O)(=O)N(C)C[C@H]2Oc3cc(C#Cc4ccncc4)ccc3S(=O)(=O)N([C@H](C)CO)C[C@H]2C)cc1	-22.2% (inactive)
O=C(Cc1ccccc1)N1CC[C@H]2[C@H](CO)Nc3ccc(C4=CCCCC4)cc3[C@H]21	11% (inactive)
Cc1noc(C)c1S(=O)(=O)Nc1ccc2c(c1)C(=O)N([C@H](C)CO)C[C@@H](C)[C@H](CN(C)C(=O)Nc1ccc(C(F)(F)F)cc1)OCCCC[C@@H](C)O2	-28.7% (inactive)
C[C@@H]1CN([C@H](C)CO)C(=O)c2cc(NC(=O)Cc3ccccc3)ccc2O[C@@H](C)CCCCO[C@@H]1CN(C)Cc1ccc(C(F)(F)F)cc1	-13.3% (inactive)
C[C@H](CO)N1C[C@H](C)[C@@H](CN(C)S(=O)(=O)c2cccc(F)c2)OCc2ccccc2-c2c(n(C)c3ccccc23)C1=O	-15.2% (inactive)
C[C@@H]1CN([C@@H](C)CO)C(=O)Cc2cc(NC(=O)Cc3cn(C)c4ccccc34)ccc2O[C@H]1CN(C)Cc1ccc(Oc2ccccc2)cc1	-49% (inactive)
C[C@H]1CCCCO[C@H](CN(C)C(=O)C2CCCCC2)[C@@H](C)CN([C@@H](C)CO)C(=O)c2cc(NS(=O)(=O)c3ccc(Cl)cc3)ccc2O1	-15.9% (inactive)
C[C@@H]1CN([C@H](C)CO)C(=O)c2cc(NC(=O)Nc3ccc(F)cc3)ccc2O[C@@H](C)CCCCO[C@@H]1CN(C)Cc1ccc(Cl)c(Cl)c1	-30.7% (inactive)
C[C@@H]1CN([C@H](C)CO)C(=O)c2cc(NC(=O)Nc3cccc4ccccc34)ccc2O[C@@H]1CN(C)C(=O)Nc1cccc2ccccc12	13.6% (inactive)
C[C@@H]1CCCCO[C@H](CN(C)Cc2ccc(C(F)(F)F)cc2)[C@H](C)CN([C@H](C)CO)C(=O)c2cc(NC(=O)c3ccccc3)ccc2O1	-24.8% (inactive)
Cc1ccccc1-c1ccc2c(c1)O[C@H](CN(C)C(=O)Nc1ccc(C(F)(F)F)cc1)[C@@H](C)CN([C@H](C)CO)S2(=O)=O	-6.13% (inactive)
COc1ccccc1C#Cc1ccc2c(c1)O[C@@H](CN(C)Cc1cncnc1)[C@H](C)CN([C@H](C)CO)S2(=O)=O	-1.33% (inactive)
C[C@@H]1CN([C@H](C)CO)S(=O)(=O)c2ccc(C#CC3CCCC3)cc2O[C@H]1CN(C)Cc1cccnc1	8.34% (inactive)

From PubChem BioAssay
